Laboratory results from the supplement of paper PMC4100887.
Structures can show the parent of a compound that is named as a salt. ± gives the standard deviation of the averaged measurements.

Experiments:
IMR-90 = assay: relative cell viability (ATPlite) vs untreated control (fraction); higher = less toxic; settings: 1 µM; 72 h
K562 [1] = assay: as above; settings: 1 µM; 72 h
K562 [2] = assay: relative cell viability (ATPlite) vs untreated control, with imatinib (fraction); higher = less toxic; settings: 1 µM; 72 h; imatinib 0.125 µM

Compound	relative cell viability (IMR-90)	relative cell viability (K562 [1])	relative cell viability (K562 [2])
O=c1c(O)c(-c2ccc(O)c(O)c2)oc2cc(O)c(O)c(O)c12 [Quercetagetin]	0.88 ± 0.16	0.799 ± 0.086	0.64 ± 0.025
COc1cc2ncnc(Nc3ccc(NC(=O)c4ccccc4)cc3)c2cc1OC [Aurora Kinase Inhibitor II]	0.92 ± 0.071	0.909 ± 0.055	0.783 ± 0.027
NCCCn1cc(C2=C(c3c[nH]c4ccccc34)C(=O)NC2=O)c2ccccc21 [Bisindolylmaleimide III, Hydrochloride]	1.06 ± 0.088	0.88 ± 0.058	0.776 ± 0.042
CC(C)n1cnc2c(NCc3ccccc3)nc(NCCCO)nc21 [Bohemine]	1.03 ± 0.066	0.9 ± 0.074	0.797 ± 0.029
CCCOc1ccc(/C=C2/SC(=O)NC2=O)cc1 [PIM1/2 Kinase Inhibitor VI]	0.916 ± 0.1	0.972 ± 0.031	0.802 ± 0.029
CCCCCCOC(=O)[C@]1(O)C[C@@H]2O[C@@]1(C)n1c3ccccc3c3c4c(c5c6ccccc6n2c5c31)C(=O)NC4	1.05 ± 0.14	0.825 ± 0.056	0.764 ± 0.02
COc1cc(SC)ccc1C(=O)N1CCC(Cc2ccccc2)CC1 [p38 MAP Kinase Inhibitor VI, JX401]	1.03 ± 0.094	0.807 ± 0.042	0.716 ± 0.023
CCC(CO)Nc1nc(NCc2ccccc2)c2ncn(C(C)C)c2n1 [Roscovitine, (S)-Isomer]	1.04 ± 0.054	0.912 ± 0.081	0.729 ± 0.057
COc1ccc2nc3n[nH]c(C)c3c(NCCOCCO)c2c1	1 ± 0.077	1.02 ± 0.064	0.843 ± 0.066
c1cc(-c2cnn3cc(-c4ccc(OCCN5CCCCC5)cc4)cnc23)ccn1 [AMPK Inhibitor, Compound C]	0.86 ± 0.092	0.883 ± 0.072	0.834 ± 0.051
CCN(CC)CCNC(=O)c1c(C)[nH]c(/C=C2\C(=O)Nc3ccc(Cl)cc32)c1C	0.92 ± 0.082	0.909 ± 0.062	0.799 ± 0.052
O=[N+]([O-])c1ccc(-c2nc(-c3ccc(F)cc3)c(-c3ccncc3)[nH]2)cc1	1.05 ± 0.089	0.774 ± 0.031	0.693 ± 0.039
CCN(CC)CCCCN1c2ccccc2Oc2ccc(Cl)cc21 [Akt Inhibitor X]	0.889 ± 0.093	0.848 ± 0.089	0.77 ± 0.061
CS(=O)(=O)c1ccc(-c2nc(-c3ccc(F)cc3)c(-c3ccncc3)[nH]2)cc1	1.03 ± 0.08	0.831 ± 0.064	0.703 ± 0.043
CSc1nc(-c2ccnc(NC(C)c3ccccc3)c2)c(-c2ccc(F)cc2)[nH]1 (configuration not stated) [p38 MAP Kinase Inhibitor III]	1.03 ± 0.072	0.909 ± 0.024	0.735 ± 0.038
COc1cc(Nc2ncc3ccn(-c4cccc(CCC#N)c4)c3n2)cc(OC)c1OC [Keratinocyte Differentiation Inducer]	1.02 ± 0.058	0.173 ± 0.21	0.459 ± 0.35
CC[n+]1c(/C=C/N(C)c2ccccc2)n(-c2ccccc2)c2ccc(-c3nc4ccccc4s3)cc21 [Akt Inhibitor IV]	0.924 ± 0.1	0.169 ± 0.082	0.0639 ± 0.02
NC(=O)Nc1cc(-c2ccccc2)sc1C(N)=O [IKK-2 Inhibitor XI]	0.982 ± 0.094	0.983 ± 0.09	0.802 ± 0.037
CN[C@@H]1C[C@H]2O[C@@](C)([C@@H]1OC)n1c3ccccc3c3c4c(c5c6ccccc6n2c5c31)C(=O)N[C@H]4O	0.101 ± 0.021	0.18 ± 0.048	0.14 ± 0.026
CC[C@H](CO)Nc1nc(NCc2ccc(-c3ccccn3)cc2)c2ncn(C(C)C)c2n1 [CR8, (R)-Isomer]	0.297 ± 0.51	0.0971 ± 0.02	0.0846 ± 0.015
O=c1c2ccccc2[nH]c(=S)n1CCN1CCC(=C(c2ccc(F)cc2)c2ccc(F)cc2)CC1 [Diacylglycerol Kinase Inhibitor II]	0.995 ± 0.097	0.867 ± 0.094	0.768 ± 0.07
CC(C)n1cnc2c(NCc3ccccc3O)nc(NCCCO)nc21 [Cdk Inhibitor, p35]	1.04 ± 0.054	0.855 ± 0.056	0.779 ± 0.03
COc1cc2ncc(-c3ccccc3)nc2cc1OC	1.1 ± 0.066	0.888 ± 0.083	0.76 ± 0.045
O=C1NC(=O)c2c1c1c3ccccc3[nH]c1n1cncc21 [Isogranulatimide]	1.01 ± 0.063	0.837 ± 0.077	0.773 ± 0.049
Nc1nc(Nc2ccc(S(N)(=O)=O)cc2)nn1C(=S)Nc1c(F)cccc1F [Cdk1/2 Inhibitor III]	1.11 ± 0.082	0.0545 ± 0.0021	0.0471 ± 0.0048
O=C(O)c1ccc2c3c1cccc3c(=O)n1c3ccccc3nc21	0.961 ± 0.12	0.947 ± 0.051	0.811 ± 0.088
Nc1n[nH]c(N)c1N=Nc1ccc(O)cc1 [Cdk9 Inhibitor II]	0.93 ± 0.099	0.839 ± 0.073	0.765 ± 0.035
COc1ccc2c(c1)c(C1=C(c3c[nH]c4ccccc34)C(=O)NC1=O)cn2CCCN(C)C	0.969 ± 0.082	0.872 ± 0.06	0.755 ± 0.051
NC(=O)c1ccc2nc(-c3ccc(Oc4ccc(Cl)cc4)cc3)[nH]c2c1 [Chk2 Inhibitor II]	1.05 ± 0.097	0.778 ± 0.061	0.681 ± 0.027
